From PubChem
The list is not random: actives were taken first. Their share in the collection is about 10%.
PNC inhibitor – inhibitors of perinucleolar compartment assembly; PC3M PTB-GFP, PNC prevalence imaging, 16 h; stronger effect = lower value; activity change (PNC), negative = inhibition, % at 10 µM; actives 3.1% (n = 140,000);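 active = readout at or below -70, meaning at least 70% loss of cells showing the perinucleolar compartment, a nuclear body marking cancer cells; inconclusive = readout between -30 and a set limit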;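 also: plate controls were DMSO wells for no effect and camptothecin positive control wells for full effect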
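Compounds are pinned in duplicate onto adhered PC3M cells stably expressing GFP-tagged PTB and incubated 16 h at 37 C. Cells are then fixed, nuclei stained with Hoechst, and PNC-positive cells counted.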
Lamin A splicing – changes lamin A minigene splicing in HeLa cells; HeLa LMNA splicing GFP/RFP minigene ratio, 48 h; Potency, µM (highest dose often 46.1 µM), for the others: top-dose ratio change, negative = inhibition, hits mostly inhibitors; actives 0.01% (n = 200,000); AID 1487; active = well fitted inhibition curve with a large enough effect in the signal ratio, with a control signal flat, not every such curve was filed as active; inconclusive = small, poorly fitted or top-dose-only effect, or effect the other way, or a change in a side signal; the % refers to the signal ratio; also: potency is read from the fitted curve at half-maximal effect
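Read-out is the ratio of GFP to DsRed2 object intensity, acquired by 488 nm laser-scanning cytometry on HeLa lamin A-EGFP minigene reporter cells. Compound incubation 48 hrs at 37 °C in Opti-MEM with 2% FBS; DMSO 0.5% final.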
HPGD inh – HPGD (human) dehydrogenase inhibition; P15428; purified HPGD, NADH fluorescence kinetic, PGE2 substrate; Potency, µM, without a hit: at the highest dose activity change, negative = inhibition, hits mostly inhibitors; actives 4.3% (n = 150,000); AID 894; also: potency is read from the fitted curve at half-maximal effect
Target sequence (P15428 whole entry, looked up): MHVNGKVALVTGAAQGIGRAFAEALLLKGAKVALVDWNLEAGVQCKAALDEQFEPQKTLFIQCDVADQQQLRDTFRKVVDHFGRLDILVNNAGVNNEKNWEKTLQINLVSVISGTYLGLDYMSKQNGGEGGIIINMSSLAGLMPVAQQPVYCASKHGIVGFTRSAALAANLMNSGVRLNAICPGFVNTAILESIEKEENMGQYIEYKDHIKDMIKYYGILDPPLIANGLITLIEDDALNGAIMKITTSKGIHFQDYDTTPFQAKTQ
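20 nM HPGD preincubated 15 min at room temperature with compound in 50 mM Tris-HCl pH 8, 0.01% Tween 20. Started with 1 mM NAD+ and 30 uM prostaglandin E2; NADH fluorescence (360/450 nm) read 5 times over 30-s intervals, last minus first.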
ALOX12 inhib – 12-hLO (ALOX12) enzyme inhibition; P18054; purified 12-hLO, xylenol orange hydroperoxide absorbance; Potency, µM (highest dose often 57.1 µM), inactives show at the highest dose activity change, negative = inhibition, actives largely listed as inhibitors; actives 0.12% (n = 150,000); active = well fitted inhibition curve with a large enough effect; inconclusive = small, poorly fitted or top-dose-only effect; also: potency is read from the fitted curve at half-maximal effect; nearly all actives have a fitted effect of over 55% in size
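Lipoxygenase turnover measured by absorbance at 573 and 405 nm after Fe-XO development. Human 12hLO 150 nM, arachidonate 40 uM, pH 7.0 Hepes buffer with detergent; 15 min compound preincubation, 30 min reaction.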
ALDH1A1 inh – ALDH1A1 (human) enzyme inhibition | Purified ALDH1A1, NADH fluorescence, propionaldehyde substrate | actives 7.3% (n = 220,000) | Potency, µM (series often up to 75.3 µM), without a hit: at the highest dose activity, negative = inhibition, most hits filed as inhibitors | P00352;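 also: potency is read from the fitted curve at half-maximal effect; plate controls were no enzyme wells and a reference inhibitor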
Active calls of the source: *; ? = inconclusive; / = no result shown; [ ] = dose if it differs, or a comment. Unless noted, calls follow the shape of the dose curve; as a rule, active = well fitted inhibition curve with a large enough effect (not every such curve was filed as active); inconclusive = small, poorly fitted or top-dose-only effect, or another doubt; inactive = no such curve, though single readings can be large or run the other way. Unless noted, % is scaled to controls: 0 for no effect and ±100 for the full control effect.

SMILES | PNC inhibitor | Lamin A splicing | HPGD inh | ALOX12 inhib | ALDH1A1 inh
Cc1cccc2cc3ccc4ccccc4c3cc12 | / | / | ? | -4%[11.4 µM] | ?
Cc1nc(CSc2ccc(Cl)cc2)cc(N2CC(C)OC(C)C2)n1 (configuration not stated) | / | ? | / | / | 6%
CCOc1ccccc1C1CC(c2ccc(Br)cc2)Nc2nc(N)nn21 (configuration not stated) | -114* | ? | ? | -11% | 33%
Nc1ccccc1C(=O)N(Cc1ccccc1)Cc1ccccc1 | -100* | 5% | -20% | -1% | 0%
CCOc1ccc(S(=O)(=O)N2CCN(C(=S)NCc3ccccc3)CC2)cc1 | / | -19%[46 µM] | / | / | -6%
CCNc1nc(N)nc(Oc2ccc(OCCOc3ccc(Cl)cc3Cl)nn2)n1 | ? | -1% | 1µM* | 0% | -3%
CCCN1C(=O)/C(=C/c2ccc(N3CCOCC3)cc2)NC1=S | / | / | / | / | 6.3µM*
CCSC(=Nc1ccccc1)C1=C(O)COC1=O | -12 | -5% | -5% | 23% | -2%
COc1ccc(NC(=S)Nc2cccc3cnccc23)cc1 | -10 | ? | -16% | 0% | 25µM*
CN(C)C(=O)COC(=O)c1cccnc1Nc1ccccc1F | -1 | 5% | -15% | 2% | -10%
CC(=O)O[C@]1(C(C)=O)CC[C@H]2C3C=C(Cl)C4=CC(=O)[C@@H]5C[C@H]5[C@]4(C)C3CC[C@@]21C (some centres not stated) | / | ? | 4% | / | 3%
O=C(Nc1ccc2c(c1)C(=O)N(c1ccccc1)C2=O)C1CCCO1 (configuration not stated) | -20 | 3% | -10% | 9% | 14µM*
Cc1ccc(S(=O)(=O)NCC(=O)N/N=C/c2ccc(Cl)cc2Cl)cc1 | 13 | ? | -4% | -20% | 7.1µM*
CCNC(=O)CON=C1c2ccccc2-c2ccccc21 | 9 | ? | -14% | -2% | 12%
CCOC(=O)N1CCC(NC(=O)c2cnn(-c3ccc(OC)cc3)c2C2CCN(C(=O)OC(C)(C)C)CC2)CC1 | / | 9%[46 µM] | / | / | /
CCCCCn1c(SCCc2ccccc2)nc2c1c(=O)[nH]c(=O)n2C | 22 | -2% | -12% | -3% | ?
CNC(=O)CSc1nc2c(c(=O)n(C)c(=O)n2C)n1Cc1ccc(C)cc1 | -2 | 0% | -16% | 1% | -4%
Cc1ccc(CC2CC(=O)N(Cc3ccco3)C2=O)cc1 (configuration not stated) | -5 | 20% | -11% | -13% | 19µM*
CCOc1cc(N2CCOCC2)c(OCC)cc1NC(=O)CC12CC3CC(CC(C3)C1)C2 | ? | ? | -16% | -2% | 4.5µM*
CCc1nn2c(=O)cc(COc3ccc(/C=C4\C(=N)N5N=C(C)SC5=NC4=O)cc3)nc2s1 | / | / | / | / | 8.9µM*
C=C1c2cccc(OC)c2O[C@H](C(=O)OCC)[C@@H]1CCC(C)C | / | / | -28% | 0%[0.00818 µM] | ?
O=C(O)C1C2C=CC(O2)C1C(=O)Nc1ccccc1C(F)(F)F (configuration not stated) | 22 | 9% | -1% | -12% | 14µM*
COc1ccc(Oc2ncc3nc(-c4cccs4)c(=O)n(Cc4cccs4)c3n2)cc1 | / | / | -22% | -3% | 5%
CCOC(=O)C1C(c2cc(OC)c(O)c(OC)c2)NC(=S)NC1(O)C(F)(F)F (configuration not stated) | -14 | 4% | -4% | 1% | 10%
CCC1CCCCN1CCCNC(=O)c1c(C)oc2ncn(CC(C)C)c(=O)c12 (configuration not stated) | / | 4%[46 µM] | / | / | /
SMILES | PNC inhibitor | Lamin A splicing | HPGD inh | ALOX12 inhib | ALDH1A1 inh
CCOC(=O)CNC(=O)O[C@@H]1C(=O)c2cc(Br)ccc2O[C@H]1c1ccc2c(c1)OCO2 | / | / | -11% | / | 10%
O=C(CSc1ccc(-c2ccco2)nn1)c1ccc(F)cc1 | -22 | -6% | ? | -7% | 3.2µM*
CCC(=O)NNc1ncnc2c1cnn2-c1ccc(C)c(Cl)c1 | / | -5%[46 µM] | / | / | /
O=C(CCN1C(=O)CSC1=O)Nc1ccc(Br)cc1 | -100* | -8% | -10% | 3% | 8%
CC(=O)NC1C(=O)N=C(SCC(=O)Nc2sc3c(c2C#N)CCCCCC3)NC1=O (configuration not stated) | / | / | / | / | 40µM*
CCCN(CCC)C(=O)c1c[nH]c2ccc(S(=O)(=O)N(C)c3ccc(OCC)cc3)cc2c1=O | / | 14%[46 µM] | / | / | /
CC1(C)N=C(N)N=C(N)N1c1cccc(CSc2ccccc2)c1 | / | / | -6% | 8%[11.4 µM] | 5%[13.5 µM]
CC1(C)CC(=O)C(Sc2nnc(-c3ccc(O)cc3)n2CC2CCCO2)C(=O)C1 (configuration not stated) | ? | 6% | -12% | 4% | 19µM*
COc1cc(OC)cc(C(=O)NC(=S)Nc2ccc(N3CCCC3)cc2)c1 | ? | ? | -11% | -23% | 11µM*
CN1CCC(=NNC(=O)c2cn(-c3ccccc3)nc2-c2ccccc2)CC1 | ? | -5% | -3% | 4% | 1.3µM*
COc1cccc(Nc2nnc(-c3cc4ccc(O)cc4oc3=O)s2)c1 | / | 8%[46 µM] | / | / | /
COc1ccc(C(=O)c2coc3ccc(O)c(CN4CCCCC4)c23)cc1 | 2 | -16% | -17% | -2% | 13µM*
Cn1nc(C(C)(C)C)cc1C(=O)Nc1nc2c(s1)C(=O)CC(C)(C)C2 | 7 | ? | -11% | -7% | 14µM*
CC(=O)Nc1cccc(NC(=O)c2c(-c3ccccc3Cl)noc2C)c1 | 27 | -16% | -4% | 5% | -3%
COc1ccc(C(=O)NC(=S)N2CCCCC2)cc1 | -7 | 4% | 18µM* | -23% | 16µM*
CCCC(=O)c1ccc(N2CCCC2)c(F)c1 | 19 | -10% | 22µM* | -4% | ?
CCOC(=O)CN1C(=O)N[C@@H](c2ccccc2)[C@H](C(=O)OC)[C@H]1C | / | -10%[9.22 µM] | -7% | 2%[11.4 µM] | 1%[13.5 µM]
COc1ccc(C(=O)N2CCC3(CC2)CN(C(=O)NC(C)C)C3)cc1 | / | / | -2% | -3% | 7%
COc1ncc2nc(-c3cn(C)c4ccccc34)c(=O)n(CCC#N)c2n1 | / | -1% | / | / | 0%
COc1cc(/C=C2/C(=O)CNC2=O)ccc1O | / | ? | / | / | 13µM*
Cc1occc1-c1n[nH]c(=S)n1CC(C)C | -94* | 5% | -22% | 0% | 4%
CCN(CC)CCCC(C)n1c(-c2ccccc2)nc2c(N(CCOC)CCOC)nc(C)nc21 (configuration not stated) | / | / | ? | 0% | ?
Nc1nc(CN2CCC(Cc3ccccc3)CC2)nc(Nc2ccccc2)n1 | -105* | -2% | -7% | 7% | 7%
CCOC(=O)N/N=C(\C)c1cccs1 | / | 30%[9.22 µM] | / | / | 5%
O=C(CSC1=NCCS1)N1CCCC1 | -14 | ? | -13% | 0% | 0%
CC(=O)Nc1ccc(Cl)cc1C1COC(=O)C1=N (configuration not stated) | 17 | -1% | -3% | 5% | -8%
COc1ccc(NC(=O)C2CC2)cc1-n1cnnn1 | 8 | 0% | 14µM* | -9% | -6%
Cc1ccccc1NC(=O)CN1C(=O)CCn2nc(-c3cccn3C)cc21 | / | 12%[46 µM] | / | / | /
